From PubChem BioAssay AID2603 (Johns Hopkins Ion Channel Center, 2010) come the findings set out here.

Structures are written as SMILES. Results with a measured potency or affinity are listed apart.

In the assay the target is Potassium voltage-gated channel subfamily KQT member 2 (Rattus norvegicus) (UniProt O88943). In words: KCNQ2 channel potentiators, dose response, mechanism study for KCNQ2 potentiator project, cell-based, automated electrophysiology (AID 2603). The settings on record: KCNQ2-CHO cells, automated patch clamp current potentiation; at 30 µM (top of the series). For orientation: Patch clamp records ionic current or voltage across a cell membrane.
Potassium voltage-gated channel subfamily KQT member 2 (Rattus norvegicus), sequence (O88943 whole entry, looked up): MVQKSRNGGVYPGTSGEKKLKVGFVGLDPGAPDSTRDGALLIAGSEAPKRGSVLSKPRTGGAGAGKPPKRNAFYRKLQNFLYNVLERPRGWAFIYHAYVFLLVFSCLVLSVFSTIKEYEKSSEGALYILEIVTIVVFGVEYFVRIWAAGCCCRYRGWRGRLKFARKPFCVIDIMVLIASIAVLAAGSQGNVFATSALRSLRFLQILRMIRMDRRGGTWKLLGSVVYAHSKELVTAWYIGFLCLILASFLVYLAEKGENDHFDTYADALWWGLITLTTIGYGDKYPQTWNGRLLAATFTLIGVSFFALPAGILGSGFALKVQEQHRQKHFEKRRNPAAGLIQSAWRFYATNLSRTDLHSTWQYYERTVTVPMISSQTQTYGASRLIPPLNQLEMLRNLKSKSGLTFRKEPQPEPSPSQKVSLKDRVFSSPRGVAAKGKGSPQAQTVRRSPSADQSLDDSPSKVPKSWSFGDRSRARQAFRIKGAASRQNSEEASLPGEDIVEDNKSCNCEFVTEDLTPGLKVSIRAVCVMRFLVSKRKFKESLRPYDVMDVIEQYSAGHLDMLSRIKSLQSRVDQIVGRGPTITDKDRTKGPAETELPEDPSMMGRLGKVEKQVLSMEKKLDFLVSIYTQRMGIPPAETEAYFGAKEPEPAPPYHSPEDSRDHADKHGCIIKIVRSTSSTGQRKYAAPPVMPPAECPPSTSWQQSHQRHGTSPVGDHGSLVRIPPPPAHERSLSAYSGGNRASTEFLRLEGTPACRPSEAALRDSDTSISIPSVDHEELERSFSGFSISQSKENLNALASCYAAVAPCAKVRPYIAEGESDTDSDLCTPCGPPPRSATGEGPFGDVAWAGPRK

In the case of `O=c1[nH]sc2cc(F)ccc12`, the potentiation stood at 102.
